Experimental data as given in PubChem BioAssay (Tox21).
Results filed as inconclusive are left out. Entries that show only a call come without a potency. Calls of active or inactive are those of the source. Calls follow the shape of the dose curve; as a rule, active = well fitted curve in the direction sought with a large enough effect in the repeat runs; inconclusive = weak or mixed curves; inactive = no such curve, though single readings can be large; an effect the other way counts as inactive or inconclusive.
Potency is read from the fitted curve at half-maximal effect.

Experiment: Human pregnane X receptor (PXR) small molecule agonists, qHTS cell viability counter screen (AID 1346977); also: nearly all actives have a fitted effect of over 50% in size
Details: PXR-Luc HepG2 viability, CellTiter-Fluor, 24 h; series mostly up to 92.4 µM
Outline: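 Cytotoxicity counter screen run in the same wells as the PXR luciferase assay, using PXR-Luc HepG2 cells in charcoal-stripped serum medium. Viability: CellTiter-Fluor fluorescence after 24hr compound treatment.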
For `CC(C=O)Cc1ccc2c(c1)OCO2` (centres undefined), the Potency was “inactive”.
In the case of `CCOP(=O)(OCC)OP(=O)(OCC)OCC`, the Potency is reported as “inactive”.
With `CSc1ccc(C(=O)C(C)(C)N2CCOCC2)cc1` the Potency was “inactive”.
For `O=c1oc2ccccc2c(O)c1C1CCCc2ccccc21` (centres undefined), the Potency was “inactive”.
For `NC1=NC(=O)C(c2ccccc2)O1` (centres undefined), the Potency was “inactive”.
For `CNC(=O)Oc1c(C(C)(C)C)cc(C)cc1C(C)(C)C`, the Potency was “inactive”.
In the case of `O=C1c2ccccc2C(=O)c2ccccc21`, the activity change, negative = cytotoxicity is reported as 8.57% [at 19 µM] (inactive).
With `Cc1ncc2n1-c1ccc(Cl)cc1C(c1ccccc1F)=NC2` the Potency was “inactive”.
For `CCCCc1ccc(O)cc1`, the Potency was “inactive”.
For `[Cl][Sn]([Cl])([Cl])[Cl]`, the Potency was “inactive”.
For `O=C(Cc1ccccc1)OCc1ccccc1`, the Potency was “inactive”.
In the case of `CC(C1CC1)C(O)(Cn1cncn1)c1ccc(Cl)cc1` (centres undefined), the Potency is reported as “inactive”.
In the case of `O=C1OC(=O)C2C1C1(Cl)C(Cl)=C(Cl)C2(Cl)C1(Cl)Cl` (centres undefined), the Potency is reported as “inactive”.
For `COC(=O)c1ccccc1S(=O)(=O)NC(=O)N(C)c1nc(C)nc(OC)n1`, the Potency was “inactive”.
For `c1coc(-c2nc3ccccc3[nH]2)c1`, the Potency was “inactive”.
In the case of `CCOC(=O)CP(=O)(OCC)OCC`, the Potency is reported as “inactive”.
For `Cc1ncc(CNC(=O)N(CCCl)N=O)c(N)n1`, the Potency was “inactive”.
With `CCSC(=O)N(CC)C1CCCCC1` the Potency was “inactive”.
In the case of `CC(N)=S`, the Potency is reported as “inactive”.
In the case of `CCCCCCI`, the Potency is reported as “inactive”.
For `CNCC(=O)c1ccc(O)c(O)c1`, the Potency was “inactive”.
For `CCOc1nc(C(Cl)(Cl)Cl)ns1`, the Potency was “inactive”.
For `CN1CCN(C(=O)O[C@H]2c3nccnc3C(=O)N2c2ccc(Cl)cn2)CC1`, the Potency was “inactive”.
For `CNC(=O)N(C)c1nc2ccccc2s1`, the Potency was “inactive”.
In the case of `NC(=S)C(N)=S`, the Potency is reported as “inactive”.
For `Oc1c(Cl)cccc1Cl`, the Potency was “inactive”.
With `ClCCCN1CCN(c2cccc(Cl)c2)CC1` the Potency was “inactive”.
For `CCCSP(=O)(OCC)Oc1ccc(Br)cc1Cl` (centres undefined), the Potency was “inactive”.
With `CC(=O)CC(c1ccc(Cl)cc1)c1c(O)c2ccccc2oc1=O` (centres undefined) the Potency was “inactive”.
For `N#CC(Cl)(Cl)Cl`, the Potency was “inactive”.
With `CCCCc1c(C)nc(NCC)[nH]c1=O` the Potency was “inactive”.
In the case of `O=CNC(N1CCN(C(NC=O)C(Cl)(Cl)Cl)CC1)C(Cl)(Cl)Cl` (centres undefined), the Potency is reported as “inactive”.
For `CCN(CC)C(C)C(=O)c1ccccc1` (centres undefined), the Potency was “inactive”.
In the case of `N#Cc1c(Cl)cccc1Cl`, the Potency is reported as “inactive”.
With `N#Cc1ccncc1` the Potency was “inactive”.
For `COc1cccc2c1cc([N+](=O)[O-])c1c(C(=O)O)cc3c(c12)OCO3`, the Potency was 12.2 µM (active).
With `COc1cc(OC)nc(Oc2cccc(Oc3nc(OC)cc(OC)n3)c2C(=O)O)n1` the Potency was “inactive”.
With `CCCCN(CCCCO)N=O` the Potency was “inactive”.

Experiment: Caspase-3/7 induction in HepG2 cells by small molecules, qHTS assay (AID 1346978); also: nearly all actives have a fitted effect of over 15% in size
Details: HepG2 caspase-3/7 activation, Caspase-Glo luminescence, 17 h; series mostly up to 92.4 µM
Outline: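 Wild-type HepG2 cells, 2,000/well, settled 5 hr at 37 C and 5% CO2, then compound-treated for 17 hr; caspase-3/7 activity read by luminescent Caspase-Glo 3/7 after 30 min at room temperature.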
For `CC(C=O)Cc1ccc2c(c1)OCO2` (centres undefined), the Potency was “inactive”.
With `CCOP(=O)(OCC)OP(=O)(OCC)OCC` the Potency was “inactive”.
For `CSc1ccc(C(=O)C(C)(C)N2CCOCC2)cc1`, the Potency was “inactive”.
For `O=c1oc2ccccc2c(O)c1C1CCCc2ccccc21` (centres undefined), the Potency was “inactive”.
For `NC1=NC(=O)C(c2ccccc2)O1` (centres undefined), the Potency was “inactive”.
In the case of `CNC(=O)Oc1c(C(C)(C)C)cc(C)cc1C(C)(C)C`, the Potency is reported as “inactive”.
For `O=C1c2ccccc2C(=O)c2ccccc21`, the caspase activation was -0.684% [at 19 µM] (inactive).
In the case of `Cc1ncc2n1-c1ccc(Cl)cc1C(c1ccccc1F)=NC2`, the Potency is reported as “inactive”.
With `CCCCc1ccc(O)cc1` the Potency was “inactive”.
With `[Cl][Sn]([Cl])([Cl])[Cl]` the Potency was “inactive”.
With `O=C(Cc1ccccc1)OCc1ccccc1` the Potency was “inactive”.
For `CC(C1CC1)C(O)(Cn1cncn1)c1ccc(Cl)cc1` (centres undefined), the Potency was “inactive”.
With `O=C1OC(=O)C2C1C1(Cl)C(Cl)=C(Cl)C2(Cl)C1(Cl)Cl` (centres undefined) the Potency was “inactive”.
With `COC(=O)c1ccccc1S(=O)(=O)NC(=O)N(C)c1nc(C)nc(OC)n1` the Potency was “inactive”.
For `c1coc(-c2nc3ccccc3[nH]2)c1`, the Potency was “inactive”.
With `CCOC(=O)CP(=O)(OCC)OCC` the Potency was “inactive”.
In the case of `Cc1ncc(CNC(=O)N(CCCl)N=O)c(N)n1`, the Potency is reported as “inactive”.
For `CCSC(=O)N(CC)C1CCCCC1`, the Potency was “inactive”.
For `CC(N)=S`, the Potency was “inactive”.
With `CCCCCCI` the Potency was “inactive”.
With `CNCC(=O)c1ccc(O)c(O)c1` the Potency was “inactive”.
For `CCOc1nc(C(Cl)(Cl)Cl)ns1`, the Potency was “inactive”.
With `CN1CCN(C(=O)O[C@H]2c3nccnc3C(=O)N2c2ccc(Cl)cn2)CC1` the Potency was “inactive”.
For `CNC(=O)N(C)c1nc2ccccc2s1`, the Potency was “inactive”.
For `NC(=S)C(N)=S`, the Potency was “inactive”.
In the case of `Oc1c(Cl)cccc1Cl`, the Potency is reported as “inactive”.
For `ClCCCN1CCN(c2cccc(Cl)c2)CC1`, the Potency was “inactive”.
With `CCCSP(=O)(OCC)Oc1ccc(Br)cc1Cl` (centres undefined) the Potency was “inactive”.
With `CC(=O)CC(c1ccc(Cl)cc1)c1c(O)c2ccccc2oc1=O` (centres undefined) the Potency was “inactive”.
For `N#CC(Cl)(Cl)Cl`, the Potency was “inactive”.
In the case of `CCCCc1c(C)nc(NCC)[nH]c1=O`, the Potency is reported as “inactive”.
With `O=CNC(N1CCN(C(NC=O)C(Cl)(Cl)Cl)CC1)C(Cl)(Cl)Cl` (centres undefined) the Potency was “inactive”.
For `CCN(CC)C(C)C(=O)c1ccccc1` (centres undefined), the Potency was “inactive”.
In the case of `N#Cc1c(Cl)cccc1Cl`, the Potency is reported as “inactive”.
In the case of `N#Cc1ccncc1`, the Potency is reported as “inactive”.
For `COc1cccc2c1cc([N+](=O)[O-])c1c(C(=O)O)cc3c(c12)OCO3`, the Potency was 9.69 µM (active).
With `COc1cc(OC)nc(Oc2cccc(Oc3nc(OC)cc(OC)n3)c2C(=O)O)n1` the Potency was “inactive”.
In the case of `CCCCN(CCCCO)N=O`, the Potency is reported as “inactive”.

Experiment: Caspase-3/7 induction in CHO-K1 cells by small molecules, qHTS cell viability counter screen (AID 1346979); also: nearly all actives have a fitted effect of over 35% in size
Details: CellTiter-Fluor fluorescence, 17 h; series mostly up to 92.4 µM
Outline: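 Cytotoxicity counter screen run in parallel with the caspase-3/7 assay: CHO-K1 cells, 16hr compound treatment at 37C, then CellTiter-Fluor for 1hr before fluorescence reading.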
For `CC(C=O)Cc1ccc2c(c1)OCO2` (centres undefined), the Potency was “inactive”.
In the case of `CCOP(=O)(OCC)OP(=O)(OCC)OCC`, the Potency is reported as “inactive”.
In the case of `CSc1ccc(C(=O)C(C)(C)N2CCOCC2)cc1`, the Potency is reported as “inactive”.
In the case of `O=c1oc2ccccc2c(O)c1C1CCCc2ccccc21` (centres undefined), the Potency is reported as “inactive”.
With `NC1=NC(=O)C(c2ccccc2)O1` (centres undefined) the Potency was “inactive”.
In the case of `CNC(=O)Oc1c(C(C)(C)C)cc(C)cc1C(C)(C)C`, the Potency is reported as “inactive”.
For `O=C1c2ccccc2C(=O)c2ccccc21`, the activity change, negative = cytotoxicity was 11.3% [at 19 µM] (inactive).
In the case of `Cc1ncc2n1-c1ccc(Cl)cc1C(c1ccccc1F)=NC2`, the Potency is reported as “inactive”.
In the case of `CCCCc1ccc(O)cc1`, the Potency is reported as “inactive”.
With `[Cl][Sn]([Cl])([Cl])[Cl]` the Potency was “inactive”.
For `O=C(Cc1ccccc1)OCc1ccccc1`, the Potency was “inactive”.
For `CC(C1CC1)C(O)(Cn1cncn1)c1ccc(Cl)cc1` (centres undefined), the Potency was “inactive”.
With `O=C1OC(=O)C2C1C1(Cl)C(Cl)=C(Cl)C2(Cl)C1(Cl)Cl` (centres undefined) the Potency was “inactive”.
With `COC(=O)c1ccccc1S(=O)(=O)NC(=O)N(C)c1nc(C)nc(OC)n1` the Potency was “inactive”.
In the case of `c1coc(-c2nc3ccccc3[nH]2)c1`, the Potency is reported as “inactive”.
For `CCOC(=O)CP(=O)(OCC)OCC`, the Potency was “inactive”.
With `Cc1ncc(CNC(=O)N(CCCl)N=O)c(N)n1` the Potency was “inactive”.
In the case of `CCSC(=O)N(CC)C1CCCCC1`, the Potency is reported as “inactive”.
In the case of `CC(N)=S`, the Potency is reported as “inactive”.
For `CCCCCCI`, the Potency was “inactive”.
In the case of `CNCC(=O)c1ccc(O)c(O)c1`, the Potency is reported as “inactive”.
In the case of `CCOc1nc(C(Cl)(Cl)Cl)ns1`, the Potency is reported as “inactive”.
In the case of `CN1CCN(C(=O)O[C@H]2c3nccnc3C(=O)N2c2ccc(Cl)cn2)CC1`, the Potency is reported as “inactive”.
For `CNC(=O)N(C)c1nc2ccccc2s1`, the Potency was “inactive”.
In the case of `NC(=S)C(N)=S`, the Potency is reported as “inactive”.
With `Oc1c(Cl)cccc1Cl` the Potency was “inactive”.
With `ClCCCN1CCN(c2cccc(Cl)c2)CC1` the Potency was “inactive”.
With `CCCSP(=O)(OCC)Oc1ccc(Br)cc1Cl` (centres undefined) the Potency was “inactive”.
With `CC(=O)CC(c1ccc(Cl)cc1)c1c(O)c2ccccc2oc1=O` (centres undefined) the Potency was “inactive”.
With `N#CC(Cl)(Cl)Cl` the Potency was “inactive”.
In the case of `CCCCc1c(C)nc(NCC)[nH]c1=O`, the Potency is reported as “inactive”.
With `O=CNC(N1CCN(C(NC=O)C(Cl)(Cl)Cl)CC1)C(Cl)(Cl)Cl` (centres undefined) the Potency was “inactive”.
For `CCN(CC)C(C)C(=O)c1ccccc1` (centres undefined), the Potency was “inactive”.
For `N#Cc1c(Cl)cccc1Cl`, the Potency was “inactive”.
With `N#Cc1ccncc1` the Potency was “inactive”.
With `COc1cccc2c1cc([N+](=O)[O-])c1c(C(=O)O)cc3c(c12)OCO3` the Potency was 21.7 µM (active).
With `COc1cc(OC)nc(Oc2cccc(Oc3nc(OC)cc(OC)n3)c2C(=O)O)n1` the Potency was “inactive”.
With `CCCCN(CCCCO)N=O` the Potency was “inactive”.
